Test results published in PubChem BioAssay (Tox21).
Results filed as inconclusive are left out. Unmarked numbers belong to inactive results. Calls follow the shape of the full dose curve.

Biological target: Peroxisome proliferator-activated receptor gamma (Homo sapiens) (UniProt P37231)
Assay: qHTS assay to identify small molecule antagonists of the peroxisome proliferator-activated receptor gamma (PPARg) signaling pathway (AID 743191); also: nearly all actives have a fitted effect of over 30% in size
Conditions: HEK293H PPARg-UAS-bla, beta-lactamase ratio, antagonist, 17 h; series mostly up to 62.6 µM; ratio activity, negative = inhibition: at the top concentration
Description: U.S. Tox21 Program National Center for Advancing Translational Sciences [NCATS] NIH Chemical Genomics Center [NCGC] U.S. Environmental Protection Agency [EPA] National Institutes of Environmental Health Sciences [NIEHS] National Toxicology Program [NTP] U.S. Food and Drug Administration [FDA] Tox21 Assay Overview: The peroxisome proliferator-activated receptors (PPARs) are lipid-activated transcription factors of the nuclear receptor superfamily with three distinct subtypes namely PPAR alpha, PPAR delta (also called PPAR beta) and PPAR gamma (PPARg). All these subtypes heterodimerize with Retinoid X receptor (RXR) and these heterodimers regulate transcription of various genes. PPAR-gamma receptor (glitazone receptor) is involved in the regulation of glucose and lipid metabolism. To identify the compounds that inhibit PPAR-gamma signaling, GeneBLAzer PPAR gamma UAS-bla HEK293H cell line (Invitrogen, Carlsbad, CA, USA) containing a beta-lactamase reporter gene under control of an Upstream Activator Sequence (UAS) was used to screen the Tox21 compound library.
Tox21 Assay Protocol Summary: PPARg-bla cells were dispensed at 3000 cells/6uL/well in 1536-well black wall/clear bottom plates using a Multidrop Combi (Thermo Fisher Scientific, Waltham, MA) dispenser. After the assay plates were incubated at 37C and 5% CO2 for 5 h, 23 nL of compounds dissolved in DMSO, positive controls or DMSO only was transferred to the assay plate by a Pintool station (Kalypsys, San Diego, CA). The assay plates were incubated at 37C for 17 h. After 1 uL of LiveBLAzerTM B/G FRET substrate was added using a Bioraptr Flying Reagent Dispenser (FRD) workstation (Beckman Coulter, Indianapolis, IN, USA), the plates were incubated at room temperature for 1 h, and fluorescence intensity was measured by an Envision plate reader (PerkinElmer, Shelton, CT).
% is scaled to controls: 0 for no effect and ±100 for the full control effect.

Peroxisome proliferator-activated receptor gamma (Homo sapiens), sequence (P37231 whole entry, looked up): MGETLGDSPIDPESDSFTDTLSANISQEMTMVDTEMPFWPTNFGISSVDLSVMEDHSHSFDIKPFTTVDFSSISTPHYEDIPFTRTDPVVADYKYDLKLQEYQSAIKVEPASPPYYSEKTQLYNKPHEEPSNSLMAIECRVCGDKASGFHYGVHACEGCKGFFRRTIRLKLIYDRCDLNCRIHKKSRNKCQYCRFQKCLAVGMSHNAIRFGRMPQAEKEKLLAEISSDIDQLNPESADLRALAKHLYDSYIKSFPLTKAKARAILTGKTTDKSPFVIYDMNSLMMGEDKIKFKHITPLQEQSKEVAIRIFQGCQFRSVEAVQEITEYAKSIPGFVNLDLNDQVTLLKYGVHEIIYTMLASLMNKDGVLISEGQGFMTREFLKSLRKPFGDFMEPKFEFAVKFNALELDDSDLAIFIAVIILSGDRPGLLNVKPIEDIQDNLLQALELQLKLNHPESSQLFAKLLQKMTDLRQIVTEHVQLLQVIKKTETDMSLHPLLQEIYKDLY

SMILES	ratio activity, negative = inhibition
Cc1c(Cn2ccnc2)c2ccccc2n1CCC(=O)O	1.79%
CC(C)CCCC(C)CCO (stereo not given)	0.238%
CN1CCC(=C2c3ccccc3CCc3sccc32)CC1	-3.26%
COC(Cc1ccccc1)OC	-7.49%
CC(C)(C)c1cc(CCC(=O)OCC(COC(=O)CCc2cc(C(C)(C)C)c(O)c(C(C)(C)C)c2)(COC(=O)CCc2cc(C(C)(C)C)c(O)c(C(C)(C)C)c2)COC(=O)CCc2cc(C(C)(C)C)c(O)c(C(C)(C)C)c2)cc(C(C)(C)C)c1O	4.55% [at 29.1 µM]
C1CCC2OC2C1 (stereo not given)	-15.3% [at 81.1 µM]
COC(=O)CSc1cc(N=c2sc(=O)n3n2CCCC3)c(F)cc1Cl	-27.3%
N#Cc1cc2ccccc2c2ccccc12	-4.34% [at 81.1 µM]
CCOC(=O)CC(C)C	17.8%
COc1ccc(OC)c(OC)c1	1.58%
CC(=O)NCCCS(=O)(=O)O	2.49% [at 29.1 µM]
CCCCCCCCC(CO)CCCCCC (stereo not given)	21.9%
Nc1nc(N)c(-c2ccccc2)s1	0.574%
CCCCCCCCCCCCCCCC(=O)OC/C=C(C)/C=C/C=C(C)/C=C/C1=C(C)CCCC1(C)C	-36.3%
C=CCCCCCC	9.05%
CC(C)(C)C1CCCCC1O (stereo not given)	-1.63%
Cc1ccccc1N=Nc1ccc(N=Nc2c(O)ccc3ccccc23)c(C)c1	3.53%
Cc1cccc(C(C)(C)C)c1O	18.9%
CC(=O)SCc1ccco1	0.629%
CCCCCCCCCCCCCCC1CO1 (stereo not given)	4.63%

SMILES	ratio activity, negative = inhibition
C=CC(=O)OCCOC(=O)CCC(=O)O	3.08%
N#CCCNCCC#N	-13.6% [at 81.1 µM]
C1=Cc2ccccc2C1	-7.24%
CCCCC(CC)(CO)CO	4.7%
c1ccc(OCc2ccc(CCCN3CCOCC3)cc2)cc1	12.6%
CCCCCc1ccc(N)cc1	12.7%
Cc1ccc(C(=O)C(C)CN2CCCCC2)cc1 (stereo not given)	2.79%
CC(=O)OC/C=C/c1ccccc1	-4.59%
Cc1ccc(O)c([C@H](CCN(C(C)C)C(C)C)c2ccccc2)c1	-2.4%
CN1CCN(C2=Nc3ccccc3Sc3ccc(Cl)cc32)CC1	-25.9%
CC(CN)CCCN (stereo not given)	14.3%
CC(C)c1ccccc1C(C)C	-1.31%
O=c1[nH]cnc2ccccc12	1.72% [at 81.1 µM]
N[C@H]1C(O)O[C@H](CO)[C@H](O)[C@@H]1O (stereo not given in full)	1.54%
CCCCCCCCN(C)C	-6.81%
C=Cc1c(C)c2cc3[nH]c(cc4nc(cc5nc(cc1[nH]2)C(C)=C5CCC(=O)O)C(CCC(=O)O)=C4C)c(C)c3C=C	14.7%
c1ccc(CNCc2ccccc2)cc1	-15.3%
CC(=O)CC(=O)c1ccccc1	1.51% [at 81.1 µM]
CN1CCC[C@@H]1c1cccnc1	-0.244%
CC(=O)c1c(C)c([N+](=O)[O-])c(C(C)(C)C)c([N+](=O)[O-])c1C	7.06%
